HepG2 viability = HepG2 cytotoxicity, counter-screen for TGF-b inhibitors. HepG2 CAGA-GFP viability, ATP luminescence, 18 h. Potency, µM (top dose mostly 46.1 µM), for the others: at the highest dose activity change, negative = cytotoxicity, usual class: cytotoxic. 410,000 compounds, 0.76% hits; also: potency is read from the fitted curve at half-maximal effect
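HepG2 CAGA-GFP cells (1000/well, DMEM with 1% FBS) received compound, then TGF-beta at 500 pg/mL final, and were incubated 18 hours at 37 degrees C. Viability was read by CellTiter-Glo luminescence. Media-only wells were set as complete cell-killing and DMSO as no toxicity.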
TDP1 block = inhibitors of human tyrosyl-DNA phosphodiesterase TDP1; Potency, µM (series often up to 130 µM), for inactives: at the highest dose activity change, negative = inhibition, hits mostly inhibitors; Q9NUW8; recombinant TDP1, AlphaScreen DNA substrate cleavage; 350,000 compounds, 0.28% hits; also: potency is read from the fitted curve at half-maximal effect; % is scaled to controls: 0 for no effect and ±100 for the full control effect; nearly all actives have a fitted effect of over 40% in size
Target sequence (Q9NUW8 whole entry, looked up): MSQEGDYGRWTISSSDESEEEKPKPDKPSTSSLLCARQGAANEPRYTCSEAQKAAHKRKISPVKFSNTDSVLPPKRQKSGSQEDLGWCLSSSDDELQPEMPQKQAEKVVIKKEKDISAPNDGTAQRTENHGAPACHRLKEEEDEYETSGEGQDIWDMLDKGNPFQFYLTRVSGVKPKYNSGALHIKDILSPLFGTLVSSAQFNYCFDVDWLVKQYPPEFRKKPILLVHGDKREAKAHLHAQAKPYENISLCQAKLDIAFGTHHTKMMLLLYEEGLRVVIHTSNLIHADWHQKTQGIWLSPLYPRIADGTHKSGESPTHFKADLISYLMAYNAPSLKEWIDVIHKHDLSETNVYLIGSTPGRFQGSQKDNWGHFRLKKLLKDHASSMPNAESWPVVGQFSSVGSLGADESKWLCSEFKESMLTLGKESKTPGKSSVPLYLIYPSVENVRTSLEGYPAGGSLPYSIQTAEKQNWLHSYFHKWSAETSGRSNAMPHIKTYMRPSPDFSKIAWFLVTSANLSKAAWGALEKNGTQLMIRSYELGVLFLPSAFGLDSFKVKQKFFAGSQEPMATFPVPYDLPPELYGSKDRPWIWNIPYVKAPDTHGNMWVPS
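E. coli-derived human Tdp1, 1 nM final. Cpd preinc 15 min RT; substrate 15 nM final, 5 min RT; AS bead mix 10 ug/ml final, 10 min RT. Signal loss = tyrosine-FITC cleavage. No-enzyme wells = max signal.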
IL-1B inflam inh = inflammasome signaling inhibition, IL-1 beta readout; activity change, % at 57.5 µM; 360,000 compounds, 4.7% hits; AID 743279; THP-1 LPS/ATP IL-1B secretion, AlphaLISA, 16 h; hits give low values; in the data active = activity change below about -50%; inconclusive = mostly about -30% to -49%; also: % is scaled to controls: 0 for no effect and ±100 for the full control effect
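Secreted IL-1B measured by AlphaLISA bead assay after 16 h compound exposure of THP-1 cells; compounds (final up to 57.5 uM) added 1 h before LPS (250 ng/mL) and ATP (1.25 mM) stimulation; lower signal means less secretion.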
DT40 TDP1 no CPT = qHTS for Inhibitors of human tyrosyl-DNA phosphodiesterase 1 (TDP1): qHTS in cells in absence of CPT. 420,000 compounds, 15% hits. AID 686978, 2013. Potency, µM (titrated, usually from 46.2 µM), inactives show top-dose activity change, negative = growth inhibition, actives largely listed as inhibitors. DT40 Tdp1-/- hTDP1 cells, no CPT, ATP luminescence, 48 h; also: potency is read from the fitted curve at half-maximal effect; % is scaled to controls: 0 for no effect and ±100 for the full control effect; nearly all actives have a fitted effect of over 55% in size
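A cellular qHTS used chicken DT40 cells lacking endogenous Tdp1 but carrying stably transfected human TDP1. Compounds were applied without camptothecin, and cell growth kinetics were judged by ATP-dependent luminescence after ≥48 hr.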
DT40 TDP1 CPT = DT40-hTDP1 cell growth loss with CPT; 420,000 compounds, 12% hits; Potency, µM (top dose mostly 46.2 µM), without a hit: at the top dose activity change, negative = growth inhibition, actives largely listed as inhibitors; chicken DT40 Tdp1-/-;hTDP1 cells + 20 nM CPT, ATP luminescence, 48 h; also: potency is read from the fitted curve at half-maximal effect; % is scaled to controls: 0 for no effect and ±100 for the full control effect; nearly all actives have a fitted effect of over 55% in size
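Cell growth measured by CellTiter-Glo luminescence after a minimum 48 h, 37 C compound exposure with 20 nM CPT in Tdp1-knockout DT40 cells stably expressing hTDP1, seeded 400/well; qHTS titration format.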
TGFb SMAD3 inh = blocks TGF-b signaling; HepG2 CAGA-GFP TGF-b/SMAD3 reporter, GFP fluorescence, 18 h; TGF-beta stimulated, 500 pg/mL final; Potency, µM (top dose mostly 46.1 µM), inactives show at the top dose activity, negative = inhibition, most hits filed as inhibitors; 410,000 compounds, 1.2% hits; also: potency is read from the fitted curve at half-maximal effect; % is scaled to controls: 0 for no effect and ±100 for the full control effect; nearly all actives have a fitted effect of over 65% in size
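Inhibition was scored as loss of TGF-beta-induced (500 pg/mL final, 18 hours, 37 degrees C) GFP in HEPG2 cells carrying a CAGA-GFP reporter, in DMEM with 1% FBS. Well GFP was summed per cell; Activity was normalised to unstimulated and stimulated DMSO wells, then concentration-response fitting.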
Active calls of the source: *; [ ] = another dose, or the depositor's remark. An excerpt weighted towards active compounds, which were near 19% of everything screened. Unless noted, calls follow the shape of the dose curve; as a rule, active = well fitted curve in the direction sought with a large enough effect; inconclusive = small, poorly fitted or top-dose-only effect, or another doubt; inactive = no such curve, though single readings can be large; an effect the other way counts as inactive or inconclusive.

What do the screens show for `CCCc1nc2ccc(C)cn2c1Cc1ccccc1C(F)(F)F`?
HepG2 viability: -58.5%; IL-1B inflam inh: -14.2; DT40 TDP1 no CPT: inconclusive; DT40 TDP1 CPT: inconclusive; TGFb SMAD3 inh: inconclusive

What do the screens show for `CC(C)(C)OC(=O)NCCCC[C@H](NC(=O)c1nc[nH]c1C(=O)NCC(=O)OCc1ccccc1)C(=O)OC(C)(C)C`?
HepG2 viability: -4.9%; IL-1B inflam inh: -0.9; DT40 TDP1 no CPT: inconclusive; DT40 TDP1 CPT: 14.6µM*; TGFb SMAD3 inh: 0.4%

Results for Nc1ccc(Cc2ccc(C=O)cc2)cc1 ?
HepG2 viability: 0.9%; DT40 TDP1 no CPT: 11.7%; DT40 TDP1 CPT: -6.1%; TGFb SMAD3 inh: -21.9%

How did NC(=O)c1cccc(Nc2nc(C(N)CCc3ccccc3)cs2)n1 (stereo not drawn) do in these assays?
HepG2 viability: -38.0%; IL-1B inflam inh: 0.0; DT40 TDP1 no CPT: 2.91µM*; DT40 TDP1 CPT: 2.06µM*; TGFb SMAD3 inh: 4.9%

Results for CCOC(=O)Cn1nc(/C=C/c2ccc(C)cc2)ccc1=O ?
HepG2 viability: -4.2%; TDP1 block: 2.8%; IL-1B inflam inh: -28.0; DT40 TDP1 no CPT: 23.1µM*; DT40 TDP1 CPT: inconclusive; TGFb SMAD3 inh: 2.2%

What do the screens show for `COc1cc(OC)cc(C2=Cc3ccccc3C(CC(C)=O)N2c2ccc(-c3cccs3)cc2)c1` (stereo not drawn)?
IL-1B inflam inh: 17.7; DT40 TDP1 no CPT: 20.6µM*; DT40 TDP1 CPT: inconclusive

What do the screens show for `O=C(CCS(=O)(=O)c1ccc(Cl)cc1)Nc1ccc(N2CCOCC2)cc1`?
HepG2 viability: 5.8%; TDP1 block: 0.0%; IL-1B inflam inh: 25.2; DT40 TDP1 no CPT: 14.6µM*; DT40 TDP1 CPT: 20.6µM*; TGFb SMAD3 inh: -3.3%

What do the screens show for `O=S(=O)(Nc1cccc2ccccc12)c1cccs1`?
HepG2 viability: 2.2%; TDP1 block: 1.1%; IL-1B inflam inh: 36.7; DT40 TDP1 no CPT: 0.7%; DT40 TDP1 CPT: -9.9%; TGFb SMAD3 inh: 6.7%

What do the screens show for `Cc1cccc2nc(-c3ccco3)c(Nc3ccccc3)n12`?
HepG2 viability: -10.4%; TDP1 block: 6.2%; IL-1B inflam inh: 22.2; DT40 TDP1 no CPT: inconclusive; DT40 TDP1 CPT: inconclusive; TGFb SMAD3 inh: -14.9%

Results for C[C@H](CO)N1C[C@H](C)[C@@H](CN(C)S(=O)(=O)c2ccc(F)cc2)Oc2ccc(NC(=O)CCN3CCOCC3)cc2C1=O ?
HepG2 viability: 4.4%; TDP1 block: 2.6%; IL-1B inflam inh: 3.5; DT40 TDP1 no CPT: -0.2%; DT40 TDP1 CPT: 6.0%; TGFb SMAD3 inh: -1.2%

What do the screens show for `COc1cc2c(c(OC)c1OC)-c1c(cc3c(c1OC)OCO3)CC(C)C(C)(O)C2OC(=O)c1ccccc1` (stereo not drawn)?
TDP1 block: 5.6%

What do the screens show for `CCOC(=O)OCC1OC(C#Cc2ccc(Br)cc2)C=CC1OC(=O)OCC` (stereo not drawn)?
TDP1 block: 3.7%[21 µM]

How did Cc1onc(-c2c(F)cccc2Cl)c1C(=O)Nc1cc(S(=O)(=O)N2CCCCC2)ccc1O do in these assays?
HepG2 viability: -30.8%; IL-1B inflam inh: -17.1; DT40 TDP1 no CPT: 16.4µM*; DT40 TDP1 CPT: 16.4µM*; TGFb SMAD3 inh: inconclusive

What do the screens show for `C=C1CCC[C@]2(C)C[C@H]3OC(=O)C(CN(Cc4ccc(OC)c(OC)c4)CC(C)O)[C@H]3CC12` (stereo partly drawn)?
HepG2 viability: -115.8%; IL-1B inflam inh: -97.8*; DT40 TDP1 no CPT: 18.4µM*; DT40 TDP1 CPT: inconclusive; TGFb SMAD3 inh: inconclusive

What do the screens show for `O=C1/C(=C/c2ccco2)N=C(N2CCCCC2)N1c1ccccc1`?
HepG2 viability: -13.9%; TDP1 block: 2.8%; IL-1B inflam inh: -8.4; DT40 TDP1 no CPT: 18.4µM*; DT40 TDP1 CPT: 20.6µM*; TGFb SMAD3 inh: -5.6%

What do the screens show for `CC(C)c1ccc(S(=O)(=O)N2CCN(C(=S)NCc3ccco3)CC2)cc1`?
HepG2 viability: 0.3%; TDP1 block: 5.6%; IL-1B inflam inh: 0.0; DT40 TDP1 no CPT: inconclusive; DT40 TDP1 CPT: 14.6µM*; TGFb SMAD3 inh: inconclusive

Results for CN(C)c1ncc2nc(-c3ccccc3)c(=O)n(CCC#N)c2n1 ?
DT40 TDP1 no CPT: -1.6%; DT40 TDP1 CPT: -5.5%

How did Cc1cccc(C(=O)N2CCOc3ccc(CN(C)Cc4cc(C5CC5)n[nH]4)cc3C2)n1 do in these assays?
DT40 TDP1 no CPT: -16.8%; DT40 TDP1 CPT: 13.4%[9.04 µM]

What do the screens show for `CCn1c(CN2CCCCC2)nc2cc(NC(=O)COc3cc(C)ccc3C(C)C)ccc21`?
HepG2 viability: -6.6%; TDP1 block: 8.9%; DT40 TDP1 no CPT: inconclusive; DT40 TDP1 CPT: 18.4µM*; TGFb SMAD3 inh: -9.9%

Results for O=C(N/N=C/c1cn(-c2ccccc2)nc1-c1cccnc1)c1ccccc1 ?
HepG2 viability: -17.1%; TDP1 block: 2.5%; IL-1B inflam inh: inconclusive; DT40 TDP1 no CPT: 23.1µM*; DT40 TDP1 CPT: 23.1µM*; TGFb SMAD3 inh: 7.7%

Results for Cc1ccccc1NC(=O)c1cnc2sc(N3CCCC3)nn2c1=O ?
HepG2 viability: 5.3%; TDP1 block: 5.8%; DT40 TDP1 no CPT: -1.2%; DT40 TDP1 CPT: 14.2%; TGFb SMAD3 inh: 0.0%

Results for C=CCn1c(CCNC(=O)c2ccc(Cl)c(Cl)c2)nnc1SCCOc1ccc(OC)cc1 ?
HepG2 viability: 1.2%; TDP1 block: 7.3%; IL-1B inflam inh: inconclusive; DT40 TDP1 no CPT: 25.9µM*; DT40 TDP1 CPT: inconclusive; TGFb SMAD3 inh: inconclusive

Results for Cc1ccc(CNC(=O)C2CCN(S(=O)(=O)c3c(C)noc3/C=C/c3cccs3)CC2)cc1 ?
HepG2 viability: -24.3%; TDP1 block: -9.3%; DT40 TDP1 no CPT: inconclusive; DT40 TDP1 CPT: 20.6µM*; TGFb SMAD3 inh: inconclusive

How did CCc1cccc(-n2nnc(-c3nc(-c4ccccc4Cl)no3)c2N)c1 do in these assays?
HepG2 viability: 2.4%; TDP1 block: 2.6%; DT40 TDP1 no CPT: -2.0%; DT40 TDP1 CPT: 7.6%; TGFb SMAD3 inh: 2.2%
